High-throughput results deposited in PubChem BioAssay by several laboratories.
Most compounds without a hit are left out; they make up all but 0.83% or so of the library.
NCOA2 inhibitor = human SRC2 (NCOA2) inhibition. HEK293 GAL4-SRC2 luciferase reporter, luminescence. inhibition, % at 9 µM. Q15596. actives 0.17% (n = 370,000);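 active means inhibition above the mean inhibition of all tested compounds plus 3 SD, set per campaign, cut at about 52% in these data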
LRH-1 inv ag = suppresses constitutive activity of human LRH-1; O00482; HEK293T StAR-luciferase reporter, LRH-1 transfected, 24 h; inhibition, % at 3.6 µM; actives 0.13% (n = 360,000); AID 602396;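 active means inhibition above the mean inhibition of all tested compounds plus 3 SD, cut at about 73% in these data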
Target sequence (O00482 whole entry, looked up): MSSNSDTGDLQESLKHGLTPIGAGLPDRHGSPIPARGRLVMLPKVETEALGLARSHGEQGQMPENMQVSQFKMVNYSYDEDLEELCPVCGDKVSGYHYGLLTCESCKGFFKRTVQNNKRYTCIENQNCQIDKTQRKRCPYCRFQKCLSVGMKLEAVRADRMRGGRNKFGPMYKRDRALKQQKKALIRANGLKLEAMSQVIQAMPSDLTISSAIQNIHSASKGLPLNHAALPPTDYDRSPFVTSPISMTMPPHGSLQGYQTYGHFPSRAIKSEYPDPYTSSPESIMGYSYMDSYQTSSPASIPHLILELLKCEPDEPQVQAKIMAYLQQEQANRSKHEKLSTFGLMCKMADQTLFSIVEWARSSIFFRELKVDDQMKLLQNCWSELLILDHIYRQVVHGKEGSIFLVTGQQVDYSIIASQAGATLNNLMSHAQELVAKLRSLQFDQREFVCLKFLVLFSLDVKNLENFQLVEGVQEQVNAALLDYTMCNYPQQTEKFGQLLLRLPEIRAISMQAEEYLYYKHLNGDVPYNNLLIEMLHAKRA
Gli-Sufu block = Gli-Sufu pathway antagonism. actives 0.74% (n = 340,000). inhibition, % at 5 µM. Sufu-KO-LIGHT fibroblasts, Gli luciferase reporter luminescence;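 active means inhibition above about 55%, limit read from the data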
NCOA3 inh = inhibitors of human steroid receptor coactivator 3 (SRC3) | HEK293 GAL4-SRC3 luciferase reporter, luminescence | inhibition, % at 3.6 µM | actives 0.17% (n = 360,000) | AID 588352;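 active means inhibition above a per-campaign cutoff, the mean of all compounds plus 3 SD, cut at about 60% in these data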;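 further: higher means less SRC3-driven luciferase light from the GAL4 reporter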
NCOA1 inh = inhibitors of human steroid receptor coactivator 1 (SRC1); Q15788; HEK293 GAL4-SRC1 luciferase reporter, luminescence; inhibition, % at 3.6 µM; actives 0.12% (n = 360,000);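 active means inhibition above the campaign mean plus 3 SD, with each screening campaign given its own cutoff, cut at about 60% in these data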
Numbers stand for hits.

How did COc1ccccc1NC(=O)C(=O)N/N=C(\C)CC(=O)Nc1ccccn1 do in these assays?
NCOA2 inhibitor: inactive; LRH-1 inv ag: inactive; NCOA3 inh: inactive; NCOA1 inh: inactive

How did O=C(NCc1cccnc1)/C(=C\c1ccc(-c2ccc(Cl)c(Cl)c2)o1)S(=O)(=O)c1ccccc1 do in these assays?
NCOA2 inhibitor: 61.2; LRH-1 inv ag: inactive; Gli-Sufu block: inactive; NCOA3 inh: 85.5; NCOA1 inh: inactive

Results for CCOC(=O)c1cnc(-n2nc(C)cc2C)nc1NC1CCCCC1 ?
NCOA2 inhibitor: inactive; LRH-1 inv ag: inactive; Gli-Sufu block: 81.6; NCOA3 inh: inactive; NCOA1 inh: inactive

Results for C#CCNC(=O)C[C@H]1C[C@@]2(C(=O)OC)C(=C[C@H](C3CCCC3)O[C@@H]2C)N(Cc2ccc(Cl)cc2Cl)C1=O ?
NCOA2 inhibitor: inactive

How did OCC1OC(n2cnc3c(NCc4ccco4)ncnc32)C(O)C1O (stereo not drawn) do in these assays?
NCOA2 inhibitor: inactive; LRH-1 inv ag: inactive; Gli-Sufu block: inactive; NCOA3 inh: 63; NCOA1 inh: inactive

How did C=C1C(=O)O[C@H]2C[C@H]1[C@@H](OC(C)=O)C/C(C)=C/CC/C(C)=C\CC[C@]2(C)O do in these assays?
NCOA2 inhibitor: inactive; LRH-1 inv ag: inactive; Gli-Sufu block: inactive; NCOA3 inh: 72; NCOA1 inh: inactive

What do the screens show for `Cc1ccc(-c2nc(CSCC(=O)NCC3CCCO3)c(C)o2)cc1` (stereo not drawn)?
NCOA2 inhibitor: inactive; LRH-1 inv ag: inactive; Gli-Sufu block: inactive; NCOA3 inh: inactive; NCOA1 inh: inactive

Results for Nc1c(Cl)ncnc1N/N=C/c1ccc2ccccc2n1 ?
NCOA2 inhibitor: inactive; LRH-1 inv ag: inactive; Gli-Sufu block: 65.5; NCOA3 inh: inactive; NCOA1 inh: inactive

What do the screens show for `O=S1(=O)c2c(NCc3ccco3)cccc2Oc2ccccc2CN1Cc1cn(Cc2cccc(F)c2)nn1`?
NCOA2 inhibitor: inactive

What do the screens show for `O=C1CC(c2ccccc2)CC(O)=C1C=Nc1ccccc1` (stereo not drawn)?
NCOA2 inhibitor: inactive; LRH-1 inv ag: inactive; Gli-Sufu block: inactive; NCOA3 inh: inactive; NCOA1 inh: inactive

Results for COc1ccc(/C=C/C(=O)c2cc(F)ccc2OC(=O)c2ccc(OC)c(OC)c2)cc1OC ?
NCOA2 inhibitor: inactive; LRH-1 inv ag: inactive; Gli-Sufu block: inactive; NCOA3 inh: inactive; NCOA1 inh: inactive

Results for Nc1ccc(OCc2ccccc2)cc1 ?
NCOA2 inhibitor: inactive; LRH-1 inv ag: inactive; Gli-Sufu block: inactive; NCOA3 inh: inactive; NCOA1 inh: inactive

What do the screens show for `CC1CCC(C(C)C)C(OC(=O)Cn2c(-c3ccc(Cl)cc3)[n+](C)c3ccccc32)C1` (stereo not drawn)?
NCOA2 inhibitor: inactive; LRH-1 inv ag: inactive; Gli-Sufu block: 71.8; NCOA3 inh: inactive; NCOA1 inh: inactive

Results for COc1ccc(C(C(=O)NC2CCCC2)n2c(Cc3cc(F)cc(F)c3)nc3ccccc32)cc1 (stereo not drawn) ?
NCOA2 inhibitor: inactive; LRH-1 inv ag: inactive

Results for COc1ccc2c(c1)c(CC(=O)OCC(=O)O)c(C)n2C(=O)c1ccc(Cl)cc1 ?
NCOA2 inhibitor: inactive; LRH-1 inv ag: inactive; Gli-Sufu block: inactive; NCOA3 inh: inactive; NCOA1 inh: inactive

How did CC1Cc2cc(-c3csc(NC(=O)Cc4cccs4)n3)ccc2N1S(C)(=O)=O (stereo not drawn) do in these assays?
NCOA2 inhibitor: inactive; LRH-1 inv ag: inactive; Gli-Sufu block: inactive; NCOA3 inh: 63.6; NCOA1 inh: inactive

How did Cc1onc(-c2ccccc2)c1C(=O)NC(=S)NNC(=O)c1ccccc1O do in these assays?
NCOA2 inhibitor: inactive; LRH-1 inv ag: 90.3; Gli-Sufu block: inactive; NCOA3 inh: 75.7; NCOA1 inh: 64.1

Results for CCC(C)Nc1nc(-c2ccccn2)nc2ccccc12 (stereo not drawn) ?
NCOA2 inhibitor: inactive; LRH-1 inv ag: 81; Gli-Sufu block: inactive; NCOA3 inh: 64; NCOA1 inh: inactive

Results for Cc1ccc(S(=O)(=O)/N=C2/C=C(Sc3ncn[nH]3)C(=O)c3ccccc32)cc1 ?
LRH-1 inv ag: 97.1; Gli-Sufu block: inactive; NCOA3 inh: 93.8; NCOA1 inh: 91.3

What do the screens show for `O=C(N/N=C/c1ccccn1)c1cc(-c2ccc(Br)cc2)nc2ccccc12`?
NCOA2 inhibitor: inactive; LRH-1 inv ag: inactive; Gli-Sufu block: 72.3; NCOA3 inh: inactive; NCOA1 inh: inactive

How did C[C@H]1CCC/C=C/[C@@H]2C[C@H](O)C[C@H]2[C@H](O)[C@H](S(=O)c2ccc(O)cc2)CC(=O)O1 (stereo partly drawn) do in these assays?
NCOA2 inhibitor: inactive; LRH-1 inv ag: 79.3; Gli-Sufu block: inactive; NCOA3 inh: 62.9; NCOA1 inh: inactive

How did Cc1cc(C)nc(/N=C(\N)Nc2ccc(OCCC(C)C)cc2)n1 do in these assays?
NCOA2 inhibitor: inactive; LRH-1 inv ag: inactive; Gli-Sufu block: inactive; NCOA3 inh: inactive; NCOA1 inh: inactive

How did COc1cccc(/C=N/Nc2ccc(C(=O)O)cc2)c1O do in these assays?
NCOA2 inhibitor: 79.3; LRH-1 inv ag: inactive; Gli-Sufu block: 72.7; NCOA3 inh: 79.4; NCOA1 inh: 75.8

Results for Nc1c(Cl)ncnc1N/N=C/c1ccccn1 ?
NCOA2 inhibitor: inactive; Gli-Sufu block: 77.0

Results for Cn1c(=O)c2c(nc(CN3CCOCC3)n2CC(=O)c2ccccc2)n(C)c1=O ?
NCOA2 inhibitor: inactive; LRH-1 inv ag: 96; Gli-Sufu block: inactive; NCOA3 inh: inactive; NCOA1 inh: inactive

How did O=C(N/N=C/c1ccccn1)c1cc(-c2ccc(Cl)cc2)nc2ccccc12 do in these assays?
NCOA2 inhibitor: inactive; LRH-1 inv ag: inactive; Gli-Sufu block: 88.5; NCOA3 inh: inactive; NCOA1 inh: inactive

How did COc1ccc(-n2c(SCC(=O)N/N=C(/C)c3cccc(O)c3)nc3ccccc3c2=O)cc1 do in these assays?
NCOA2 inhibitor: inactive

What do the screens show for `COc1ccc(CC(=O)NCc2nnc(SCC(=O)Nc3nccs3)n2-c2ccccc2)cc1`?
NCOA2 inhibitor: inactive; LRH-1 inv ag: inactive; Gli-Sufu block: inactive; NCOA3 inh: inactive; NCOA1 inh: inactive

How did COC(=O)[C@H](Cc1ccccc1)N(Cc1cn(Cc2ccccc2)nn1)S(=O)(=O)c1ccccc1Br do in these assays?
NCOA2 inhibitor: inactive

How did C=CCN(CC#CC1=CCCCC1)Cc1ccc(OC)cc1OC do in these assays?
NCOA2 inhibitor: inactive

How did O=C(/C=C/c1cccnc1)/C=C/c1cccnc1 do in these assays?
NCOA2 inhibitor: 52.2; LRH-1 inv ag: inactive; Gli-Sufu block: inactive; NCOA3 inh: inactive; NCOA1 inh: inactive

How did O=Cc1cn(CC(O)CN2CCCCC2)c2ccccc12 (stereo not drawn) do in these assays?
NCOA2 inhibitor: inactive; LRH-1 inv ag: inactive; Gli-Sufu block: inactive; NCOA3 inh: inactive; NCOA1 inh: inactive

How did COc1ccc(S(=O)(=O)N2CCN(Cc3ccccc3)CC2)c(C)c1 do in these assays?
NCOA2 inhibitor: inactive; LRH-1 inv ag: inactive; Gli-Sufu block: inactive; NCOA3 inh: inactive; NCOA1 inh: inactive

Results for CCOC(=O)c1c(C)nn(-c2ccc(NC(=O)c3c(C)noc3C)cc2)c1C ?
NCOA2 inhibitor: 54.0; LRH-1 inv ag: inactive; Gli-Sufu block: inactive; NCOA3 inh: inactive; NCOA1 inh: inactive

How did COc1ccc(Br)cc1/C=C/C(=O)Nc1ccc2ccccc2c1 do in these assays?
NCOA2 inhibitor: inactive; LRH-1 inv ag: inactive; Gli-Sufu block: inactive; NCOA3 inh: inactive; NCOA1 inh: inactive

What do the screens show for `CCOC(=O)[C@@]12CN(C(=O)OC(C)(C)C)CC=C1N(Cc1ccc(OC)cc1)C(=O)[C@H]2CC(=O)NCc1cccs1`?
NCOA2 inhibitor: inactive

How did Cc1ccccc1OCCn1c(=O)oc2ccccc21 do in these assays?
NCOA2 inhibitor: inactive; LRH-1 inv ag: inactive; Gli-Sufu block: inactive; NCOA3 inh: inactive; NCOA1 inh: inactive

What do the screens show for `Cc1ccc(-n2c(COc3ccccc3)nnc2SCC(=O)Nc2ccccc2-c2ccccc2)cc1`?
NCOA2 inhibitor: inactive
